Out of some 320,000 compounds screened, about 2,100 (0.66%) were called active. Not shown: some 53% with an inconclusive outcome. Calls follow the shape of the dose curve; as a rule, active = well fitted inhibition curve with a large enough effect in the signal ratio, with a control signal flat (not every such curve was filed as active); inconclusive = small, poorly fitted or top-dose-only effect, or effect the other way, or a change in a side signal; inactive = flat fitted curve, though single readings scatter; the % refers to the signal ratio. What follows is part of a selection rich in actives, with near analogues and random picks from the rest.
assay: qHTS Assay for Lipid Storage Modulators in Drosophila S3 Cells; settings: BODIPY lipid droplet fluorescence, 18-24 h, cells fed with added oleic acid; cell number change: measured here: cell count max response; series mostly up to 46.1 µM; lipid storage change, negative = inhibition: at the top concentration;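 as to cell number change: cells counted by Cell Tracker Red CMTPX staining in the red channel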; as to lipid storage change, negative = inhibition: % is scaled to controls: 0 for no effect and ±100 for the full control effect
Method in brief: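 Drosophila S3 cells got compounds at several concentrations plus oleic acid (400 uM solution). Laser-scanning cytometry with 488 nm excitation read lipid droplets at 500-530 nm and cells at 575-640 nm. Percent activity was relative to 20 uM Triacsin C.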
Potency is read from the fitted curve at half-maximal effect.

Row | Compound | lipid storage change, negative = inhibition | cell number change [%] | outcome | Potency
1 | O=C(O)C1CC=CCC1C(=O)Nc1cccc(F)c1 (centres undefined) | -11.4% (inactive) |  |  | 
2 | Cc1cccc(NC(=O)/C=C/c2ccc([N+](=O)[O-])s2)c1 |  | -28.2 |  | 20.6 µM (active)
3 | CCOC(=O)N1CCN(C(=O)C2CCN(S(=O)(=O)c3cc(Cl)ccc3Cl)CC2)CC1 | 9.01% (inactive) | -24.4 |  | 
4 | CCN1CCc2nc(NC(=O)c3ccc(S(=O)(=O)N(C)C)cc3)sc2C1 |  |  | inactive | 
5 | CC(C)(C)OC(=O)N1CCC(C(=O)O)CC1 | 3.97% (inactive) | 14 |  | 
6 | COc1ccc(OC)c(S(=O)(=O)NC2CC2)c1 | -1.21% (inactive) | -2.27 |  | 
7 | O=C(NCCNC(=O)c1ccccc1Br)c1ccccc1Br | 5.24% (inactive) | 13.7 |  | 
8 | CCOC(=O)[C@H]1[C@H]2COc3ccccc3[C@@H]2N2C(=O)c3cc(OC)ccc3NC(=O)[C@@]12C | 6.45% (inactive) | -11.2 |  | 
9 | O=C(Nc1cccc([N+](=O)[O-])c1)Nc1cccc([N+](=O)[O-])c1 | -13.5% (inactive) | -6.97 |  | 
10 | C/C(=N\NC(=O)c1ccc(F)cc1)c1cccc(NC(=O)c2cccc(F)c2)c1 | -24.1% (inactive) | 11.9 |  | 
11 | COC(=O)c1ccc(CSc2nnc(N)s2)cc1 |  | 1.22 | inactive | 
12 | Cc1ccc(C(=O)Cn2c3[n+](c4ccccc42)CC(O)CS3)cc1 (centres undefined) | 8.6% (inactive) | 25.2 |  | 
13 | CCCCC1C2C(=O)N(c3ccccc3)C(=O)C2ON1c1ccccc1 (centres undefined) | 14.1% (inactive) | -1.39 |  | 
14 | CC(C)Cn1c(CCCNC(=O)c2ccco2)nc2ccccc21 |  |  | inactive | 
15 | CCOC(=O)c1c(-c2ccc(C)cc2)csc1NC(=O)C1CCCO1 (centres undefined) |  | 11.7 |  | 6.51 µM (active)
16 | Cc1cc(C(=O)N2CCCC(C(=O)c3ccc4ccccc4c3)C2)n(C)n1 (centres undefined) |  | -14.9 |  | 25.9 µM (active)
17 | O=C(CSc1nnc(-c2ccccc2Cl)o1)N1CCCCC1 |  |  | inactive | 
18 | CC(=O)c1cccc(NC(=O)c2sc(Cl)nc2C)c1 | -14.7% (inactive) | 12.6 |  | 
19 | CCN(CC)S(=O)(=O)c1ccc(NN=C2CCN(C(C)C)CC2)c([N+](=O)[O-])c1 | -5.99% (inactive) | 1.2 |  | 
20 | CCC(=O)Nc1ccccc1C(=O)N1CCCC1 |  | 13.5 | inactive | 
21 | Cn1c2ccccc2c(=O)c2ccc(-c3ccc4c(c3)OCO4)cc21 | -10.8% (inactive) | -21 |  | 
22 | Cc1ccc(NC(=S)N2CCN(Cc3ccccc3)CC2)c(C)c1 | 12.5% (inactive) | 7.65 |  | 
23 | O=C(c1ccccc1)N1CCN(c2ncnc3c2cnn3-c2ccccc2)CC1 | -12.6% (inactive) | -7.55 |  | 
24 | O=C(O)c1ccc(/C=N/Nc2ncc(C(F)(F)F)cc2Cl)cc1 | -8.43% (inactive) | 0.452 |  | 

Row | Compound | lipid storage change, negative = inhibition | cell number change [%] | outcome | Potency
25 | COc1ccccc1OCCNC(=O)c1cc(=O)[nH]c2ccccc12 | 8.99% (inactive) | 13.3 |  | 
26 | COc1ccc(NS(=O)(=O)CC23CCC(CC2=O)C3(C)C)cc1 (centres undefined) | -15.4% (inactive) | 6.22 |  | 
27 | COc1ccccc1-c1cc(C(=O)N2CCc3ccccc3C2)c2ccccc2n1 | 12.1% (inactive) | -2.91 |  | 
28 | COc1ccc(C(=O)Nc2cccc(S(=O)(=O)NC3=NCCCCC3)c2)cc1 | 10.1% (inactive) | -1.04 |  | 
29 | O=C(CCCCCn1c(=O)[nH]c2ccsc2c1=O)N1CCCCC1 | -10% (inactive) | -7.73 |  | 
30 | CC1=C(C(=O)OC(C)C)C(c2ccccc2)NC(=O)N1C (centres undefined) |  |  | inactive | 
31 | Clc1ccc(-c2nnc(CNC3CC3)o2)cc1 |  | 6.34 | inactive | 
32 | Cc1ccc(N=Nc2c(O)c3ccccc3[nH]c2=O)c(S(=O)(=O)N(C)C)c1 | 7.55% (inactive) | 7.5 |  | 
33 | COc1ccc(CNc2nnnn2C)c(OC)c1 |  | -2.1 |  | 0.651 µM (active)
34 | Cc1nc2ccccn2c1C(=O)NNC(=O)Nc1cccc(C(F)(F)F)c1 |  | -6.44 |  | 1.46 µM (active)
35 | Cc1cccc(C)c1NC(=S)N1CCC(N(C)CC2CCCO2)CC1 (centres undefined) |  | -14.4 |  | 20.6 µM (active)
36 | Cc1cc(C)nc(CCNC(=O)C2CCC(=O)N(Cc3ccccc3F)C2)n1 (centres undefined) | 17.5% (inactive) | 14.5 |  | 
37 | O=C(CSc1nnc(-c2ccccc2F)o1)N1CCCC1 |  | 22.6 |  | 23.1 µM (active)
38 | C=CCNC(=S)NNC(=O)c1ccc(OCC)cc1 | -0.066% (inactive) | -9.79 |  | 
39 | Cc1ccc(-n2nnnc2SCCNS(=O)(=O)c2ccccc2)cc1C |  | -14.2 | inactive | 
40 | CCc1nn(C(CC)C(=O)NCc2cccc(OC)c2)c(=O)c2cc3occc3n12 (centres undefined) |  |  | inactive | 
41 | O=C(Nc1c2c(nn1-c1ccccc1)CS(=O)(=O)C2)c1ccc2c(c1)OCO2 |  | -19 | inactive | 
42 | CC(Oc1cc2oc(=O)c3c(c2cc1Cl)CCC3)C(=O)N1C[C@H]2C[C@@H](C1)c1cccc(=O)n1C2 (some centres undefined) | -5.06% (inactive) | 18.9 |  | 
43 | COc1ccc(S(=O)(=O)N2CCOC2CNC(=O)C(=O)NCC(C)C)cc1 (centres undefined) | 23.8% (inactive) | -19.7 |  | 
44 | COc1ccccc1CNC(=O)COc1cc2c(c3oc(=O)cc(C)c13)CCC(C)(C)O2 | -25.6% (inactive) | 5.31 |  | 
45 | Cc1ccc(S(=O)(=O)N2CCCCC2CCNC(=O)C(=O)NC2CCCC2)cc1 (centres undefined) |  | -16.3 |  | 0.184 µM (active)
46 | Cn1c(Cn2c(=O)sc3ccccc32)nnc1SCC(N)=O | 2.33% (inactive) | 4.82 |  | 
47 | CCOC(=O)C(=O)C1=C(N2CCOCC2)/C(=C\c2cccc([N+](=O)[O-])c2)CC1 | 4.84% (inactive) | -9.52 |  | 
48 | CCN(C(=O)c1ccc(NC(C)=O)cc1)c1ccccc1 |  | -17 | inactive | 

Row | Compound | lipid storage change, negative = inhibition | cell number change [%] | outcome | Potency
49 | S=C(NCC1CCCO1)NC1CCCC1 (centres undefined) |  |  |  | 1.3 µM (active)
50 | CCc1nc2scc(-c3cccs3)c2c(=O)o1 | 6.47% (inactive) | 9.87 |  | 
51 | CC1CCCCN1C(=O)/C(=C\c1ccccc1)c1ccccc1 (centres undefined) | -10.3% (inactive) | 7.23 |  | 
52 | COc1ccc(C(=O)N2CCc3ccc(NC(=O)c4ccccn4)cc3C2)cc1F |  | 5.43 |  | 7.31 µM (active)
53 | CC(C)[C@H](NS(=O)(=O)c1ccccc1)C(=O)OCn1nnc2ccccc2c1=O |  |  | inactive | 
54 | Cc1ccc(C(NC(=O)C2CCCCC2)c2c(O)ccc3ccccc23)cc1 (centres undefined) |  | -26.6 |  | 13 µM (active)
55 | O=C(COC(=O)c1c2c(nc3ccccc13)CCCC2)c1cccs1 | -22.3% (inactive) | 9.93 |  | 
56 | O=C(NN(C(=O)C1CC1)c1nc2ccccc2s1)C1CC1 | 0.109% (inactive) | 4.43 |  | 
57 | O=C(NC1CCCCC1)c1cccnc1C(=O)O | -6.71% (inactive) | -11.4 |  | 
58 | Cc1cc(C)nc(NS(=O)(=O)c2ccc(NC(=O)CN3C(=O)S/C(=C\c4ccccc4)C3=O)cc2)n1 |  | 8.32 | inactive | 
59 | COc1ccc(/C=C/C(=O)N2CCN(c3ccccc3)CC2)cc1S(=O)(=O)N1CCOCC1 |  |  | inactive | 
60 | O=C(Nc1ccccc1C(=O)NCCCN1CCOCC1)c1ccccc1 | 12.1% (inactive) | 15.2 |  | 
61 | CNc1cc(C)c(C#N)c2nc3ccccc3n12 |  | -18.9 | inactive | 
62 | CCOC(=O)c1ccc(N2C(=O)c3n[nH]c(C)c3C2c2ccc(OC)cc2)cc1 (centres undefined) | 4.29% (inactive) | -20.7 |  | 
63 | CN(c1ccc(C(=O)N2CCCCCC2)cc1)S(=O)(=O)c1ccccc1 |  | -9.4 |  | 5.17 µM (active)
64 | CCOC(=O)c1c(NC(=O)c2ccccc2C(=O)O)sc2c1CCC2 |  | 7.14 | inactive | 
65 | CCCCCn1c(=O)[nH]c2cc(C(=O)N3CCN(C(=O)OCC)CC3)ccc2c1=O |  |  |  | 3.66 µM (active)
66 | CCOC(=O)c1c(NC(=O)CSc2nnc(C)s2)sc2c1CCCCC2 | -31.7% (inactive) | -12.5 |  | 
67 | O=C(NCCCN1CCCC1=O)c1cc(S(=O)(=O)N2CCOCC2)ccc1Cl | -23.3% (inactive) | 15 |  | 
68 | CCOc1ccc(-c2cc(C(=O)OC)nc3c2c(=O)n(C)c(=O)n3C)cc1 | -8% (inactive) | 0.241 |  | 
69 | CC12CN3CCN(CC(C3)C1(O)CN1CCCCC1)C2 (centres undefined) | -5.91% (inactive) | -4.02 |  | 
70 | O=[N+]([O-])c1cc(N=Nc2ccc3ccccc3c2)ccc1O | 23.5% (inactive) | -8.5 |  | 
71 | COc1ccc(/C=C/C(=O)NC(C)CCc2ccccc2)cc1OC (centres undefined) | -7.83% (inactive) | 0.149 |  | 
72 | CCN(Cc1ccccc1)C(c1ccncc1)c1nnnn1C(C)(C)C (centres undefined) | 8.87% (inactive) | 1.49 |  | 

Row | Compound | lipid storage change, negative = inhibition | cell number change [%] | outcome | Potency
73 | CC1=NOC(=O)/C1=C/c1ccc(N(C)C)cc1 |  | -16.6 | inactive | 
74 | O=C(O)CSc1nnc(-c2ccc(Cl)cc2Cl)n1Cc1ccccc1 |  | -15.2 |  | 5.8 µM (active)
75 | O=S(=O)(N/N=C/c1cccnc1)c1ccc(Cl)c(Cl)c1 |  | 4.73 | inactive | 
76 | CCCN1CCc2c(sc(NC(=S)NC(=O)c3ccccc3)c2C#N)C1 | -2.06% (inactive) | 3.88 |  | 
77 | O=C(COc1ccccc1)NCC1CCCO1 (centres undefined) | 0.414% (inactive) | -0.966 |  | 
78 | Cc1ccc2nsnc2c1NC(=O)c1cccc([N+](=O)[O-])c1 |  | 3.04 | inactive | 
79 | COC(=O)C1Cc2c([nH]c3ccccc23)CN1C(C)=O (centres undefined) | 2.74% (inactive) | 2.42 |  | 
80 | COc1ccc(NC2CCCN(C(=O)CSc3ccccc3)C2)cc1 (centres undefined) |  | 3.54 | inactive | 
81 | O=C(Nc1nc2c(F)cc(F)cc2s1)c1ccc([N+](=O)[O-])o1 |  | -16.4 |  | 5.8 µM (active)
82 | CCCC(=O)Nc1cc(C(=O)O)ccc1Sc1ccccc1 | -8.07% (inactive) | -3.48 |  | 
83 | CCC(=O)Nc1ccc(S(=O)(=O)Nc2c(NC)c3ccccc3oc2=O)cc1 |  | 8.07 |  | 18.4 µM (active)
84 | O=C(CNC(=O)c1ccc(Br)o1)Nc1ncccc1O | 16.8% (inactive) |  |  | 
85 | CCc1ccccc1N(CC(=O)NCC1CCCO1)C(=O)CCC(=O)Nc1cc(C)on1 (centres undefined) |  | 7.08 |  | 25.9 µM (active)
86 | COC(=O)Nc1ccc(Cn2cc(C(F)(F)F)ccc2=O)cc1 | -2.52% (inactive) | 17.3 |  | 
87 | CC(C)=CC(=O)O[C@@H]1Cc2cc3ccc(=O)oc3cc2OC1(C)C | 13.2% (inactive) | -1.68 |  | 
88 | O=C(NCC1OCCCN1S(=O)(=O)c1cc(F)ccc1F)C(=O)NC1CCCCCC1 (centres undefined) |  | 3.2 |  | 4.61 µM (active)
89 | Cc1ccc(NC(=O)c2cc(=O)[nH]c3ccc(S(=O)(=O)N4CCOCC4)cc23)nc1 | 11.8% [at 0.0737 µM] (inactive) | -6.73 |  | 
90 | Cc1ccc2[nH]c(=O)c(CN(C)C(=O)c3cccs3)cc2c1 | -3.04% (inactive) | -11.8 |  | 
91 | O=C(O)CCC(=O)N1CCc2cc(S(=O)(=O)NCc3ccc(Cl)cc3)ccc21 | 2.28% (inactive) |  |  | 
92 | COc1ccc(CN2CCN(Cc3cc4ccccc4o3)CC2CCO)c(F)c1 (centres undefined) | 24.4% (inactive) | 5.21 |  | 
93 | COC(=O)Cn1c(C(F)(F)F)nc2ccccc21 | -1.69% (inactive) | -24.1 |  | 
94 | CC(C)(C)OC(=O)CN1C(=O)S/C(=C\c2ccc(-c3cccc(C(=O)O)c3)o2)C1=O |  | 2.36 | inactive | 
95 | CCC(=O)N1CCc2cc(OC)c(OC)cc2C1COc1ccccc1OC (centres undefined) | -23.2% (inactive) | -0.404 |  | 
96 | N#Cc1ccccc1S(=O)(=O)N1CCN(S(=O)(=O)c2ccc(Br)c(C(=O)O)c2)CC1 | -3.74% (inactive) |  |  | 
